According to PubChem BioAssay (NCATS):
Inconclusive results are not listed. The source made the active and inactive calls. Calls follow the shape of the dose curve; as a rule, active = well fitted cell-killing curve with a large enough effect; inconclusive = small, poorly fitted or top-dose-only effect, or effect the other way; inactive = flat fitted curve, though single readings scatter.

How the values were obtained:
Assay in all cases: Primary qHTS to identify gynecologic anti-cancer compounds using libraries of approved drugs and bioactive compounds (AID 1345084); also: nearly all actives have a fitted effect of over 55% in size
C33A = details: Gynecologic cancer cell panel viability, ATPlite luminescence, 48 h; series mostly up to 57.5 µM
In short: (§1)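 Five-concentration response, 48 h; readout is ATP-driven luciferase luminescence.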

CAOV3 = details: Gynecologic cancer cell panel viability, ATPlite luminescence, 48 h; series mostly up to 57.5 µM
In short: as §1

CASKI = details: Gynecologic cancer cell panel viability, ATPlite luminescence, 48 h; series mostly up to 57.5 µM
In short: as §1

Es-2 = details: Gynecologic cancer cell panel viability, ATPlite luminescence, 48 h; series mostly up to 57.5 µM
In short: as §1

HeLa = details: Gynecologic cancer cell panel viability, ATPlite luminescence, 48 h; series mostly up to 57.5 µM
In short: as §1

Hek293T = details: Gynecologic cancer cell panel viability, ATPlite luminescence, 48 h, control line for the selectivity index; series mostly up to 57.5 µM
In short: as §1

JEG-3 = details: Gynecologic cancer cell panel viability, ATPlite luminescence, 48 h; series mostly up to 57.5 µM
In short: as §1

OV90 = details: Gynecologic cancer cell panel viability, ATPlite luminescence, 48 h; series mostly up to 57.5 µM
In short: as §1

PA-1 = details: Gynecologic cancer cell panel viability, ATPlite luminescence, 48 h; series mostly up to 57.5 µM
In short: as §1

Tov-21-G = details: Gynecologic cancer cell panel viability, ATPlite luminescence, 48 h; series mostly up to 57.5 µM
In short: as §1

Tov112D = details: Gynecologic cancer cell panel viability, ATPlite luminescence, 48 h; series mostly up to 57.5 µM
In short: as §1
% is scaled to controls: 0 for no effect and ±100 for the full control effect.

Cc1c(C(=O)Nc2ccc(N3CC(C)OC(C)C3)nc2)cccc1-c1ccc(OC(F)(F)F)cc1 (stereo not given)
inactive: Potency (C33A) | Potency (CAOV3) | Potency (CASKI) | Potency (Es-2) | Potency (HeLa) | Potency (Hek293T) | Potency (JEG-3) | Potency (OV90) | Potency (PA-1) | Potency (Tov-21-G) | Potency (Tov112D)

CCC(=O)O[C@H]1C(C)(C)[C@H]([C@@H](O)C(=O)OC)[C@]2(C)C(=O)[C@@]1(O)[C@H]1O[C@]13C1CC(=O)O[C@@H](c4ccoc4)[C@]1(C)CCC32 (stereo not given in full)
inactive: Potency (C33A) | Potency (CAOV3) | Potency (CASKI) | Potency (Es-2) | Potency (HeLa) | Potency (Hek293T) | Potency (JEG-3) | Potency (OV90) | Potency (PA-1) | Potency (Tov-21-G) | Potency (Tov112D)

CC(C)N(CCCCOCC(=O)NS(C)(=O)=O)c1cnc(-c2ccccc2)c(-c2ccccc2)n1
inactive: Potency (C33A) | Potency (CAOV3) | Potency (CASKI) | Potency (Es-2) | Potency (HeLa) | Potency (Hek293T) | Potency (JEG-3) | Potency (OV90) | Potency (PA-1) | Potency (Tov-21-G) | Potency (Tov112D)

OC[C@H]1O[C@@H](Oc2ccccc2)[C@H](O)[C@@H](O)[C@@H]1O
inactive: Potency (C33A) | Potency (CAOV3) | Potency (CASKI) | Potency (Es-2) | Potency (HeLa) | Potency (Hek293T) | Potency (JEG-3) | Potency (OV90) | Potency (PA-1) | Potency (Tov-21-G) | Potency (Tov112D)

O=C(O)CC1CCC(c2ccc(-c3ccc4nc(C(=O)NCc5ccc(OC(F)(F)F)cc5)cn4c3)cc2)CC1 (stereo not given)
inactive: Potency (C33A) | Potency (CAOV3) | Potency (CASKI) | Potency (Es-2) | Potency (HeLa) | Potency (Hek293T) | Potency (JEG-3) | Potency (OV90) | Potency (PA-1) | Potency (Tov-21-G) | Potency (Tov112D)

N[C@@]1(C(=O)O)CC[C@H]2[C@H](C(=O)O)[C@H]21
inactive: Potency (C33A) | Potency (CAOV3) | Potency (CASKI) | Potency (Es-2) | Potency (HeLa) | Potency (Hek293T) | Potency (JEG-3) | Potency (OV90) | Potency (PA-1) | Potency (Tov-21-G) | Potency (Tov112D)

C[C@@H]1O[C@@H](O[C@@H]2[C@@H](O)[C@@H](O[C@]3(CO)O[C@H](CO)[C@@H](O)[C@@H]3OC(=O)/C=C/c3ccc(O)cc3)O[C@H](CO)[C@H]2OC(=O)/C=C/c2ccc(O)cc2)[C@H](O)[C@H](O)[C@H]1O[C@@H]1O[C@@H](C)[C@H](O[C@@H]2OC[C@](O)(CO)[C@H]2O)[C@@H](O)[C@H]1O
inactive: activity change, negative = cytotoxicity (C33A) 8.98% [at 11.6 µM] | activity change, negative = cytotoxicity (CAOV3) 0.132% [at 11.6 µM] | activity change, negative = cytotoxicity (CASKI) 12.2% [at 11.6 µM] | activity change, negative = cytotoxicity (Es-2) -1.87% [at 11.6 µM] | activity change, negative = cytotoxicity (HeLa) 10.7% [at 11.6 µM] | activity change, negative = cytotoxicity (Hek293T) -1.85% [at 11.6 µM] | activity change, negative = cytotoxicity (JEG-3) 3.39% [at 11.6 µM] | activity change, negative = cytotoxicity (OV90) -2.82% [at 11.6 µM] | activity change, negative = cytotoxicity (PA-1) 32.6% [at 11.6 µM] | activity change, negative = cytotoxicity (Tov-21-G) 7.09% [at 11.6 µM] | activity change, negative = cytotoxicity (Tov112D) 12.6% [at 11.6 µM]

CC(=O)O[C@H]1C[C@@](O)(C(C)C)C2[C@@H](OC(=O)c3ccc(O)cc3)C[C@@]3(C)O[C@H]3C[C@]21C (stereo not given in full)
inactive: Potency (C33A) | Potency (CAOV3) | Potency (CASKI) | Potency (Es-2) | Potency (HeLa) | Potency (Hek293T) | Potency (JEG-3) | Potency (OV90) | Potency (PA-1) | Potency (Tov-21-G) | Potency (Tov112D)

CCNC(=O)C1OC(n2cnc3c(N)nc(NCCc4ccc(CCC(=O)O)cc4)nc32)C(O)C1O (stereo not given)
inactive: Potency (C33A) | Potency (CAOV3) | Potency (CASKI) | Potency (Es-2) | Potency (HeLa) | Potency (Hek293T) | Potency (JEG-3) | Potency (OV90) | Potency (PA-1) | Potency (Tov-21-G) | Potency (Tov112D)

CC(C)C[C@H](CC(=O)NO)C(=O)N[C@@H](Cc1ccc2ccccc2c1)C(=O)N[C@@H](C)C(=O)NCCN
inactive: Potency (C33A) | Potency (CAOV3) | Potency (CASKI) | Potency (Es-2) | Potency (HeLa) | Potency (Hek293T) | Potency (JEG-3) | Potency (OV90) | Potency (PA-1) | Potency (Tov-21-G) | Potency (Tov112D)

O=S(=O)(c1ccc(S(=O)(=O)n2cnc3ccccc32)cc1)N1CCCCCC1
inactive: Potency (C33A) | Potency (CAOV3) | Potency (CASKI) | Potency (Es-2) | Potency (HeLa) | Potency (Hek293T) | Potency (JEG-3) | Potency (OV90) | Potency (PA-1) | Potency (Tov-21-G) | Potency (Tov112D)

C/C1=C\CC[C@H](C)CCO[C@@H]2O[C@H](CO[C@@H]3OC[C@](O)(COC1=O)[C@H]3O)[C@@H](O)[C@H](O)[C@H]2O
inactive: Potency (C33A) | Potency (CAOV3) | Potency (CASKI) | Potency (Es-2) | Potency (HeLa) | Potency (Hek293T) | Potency (JEG-3) | Potency (OV90) | Potency (PA-1) | Potency (Tov-21-G) | Potency (Tov112D)

CC#CC(=O)N1CCC[C@H]1c1nc(-c2ccc(C(=O)Nc3ccccn3)cc2)c2c(N)nccn12
inactive: Potency (C33A) | Potency (CAOV3) | Potency (CASKI) | Potency (Es-2) | Potency (HeLa) | Potency (Hek293T) | Potency (JEG-3) | Potency (OV90) | Potency (PA-1) | Potency (Tov-21-G) | Potency (Tov112D)

CC(O)/C=C/C1C(C)C(O[C@@H]2O[C@H](CO)[C@@H](O)[C@H](O)[C@H]2O)C(O)CC1(C)C (stereo not given in full)
inactive: Potency (C33A) | Potency (CAOV3) | Potency (CASKI) | Potency (Es-2) | Potency (HeLa) | Potency (Hek293T) | Potency (JEG-3) | Potency (OV90) | Potency (PA-1) | Potency (Tov-21-G) | Potency (Tov112D)

C=C1C(=O)OC2C1C(O)CC1(C)C(O)CCC(C=O)C21 (stereo not given)
inactive: Potency (C33A) | Potency (CAOV3) | Potency (CASKI) | Potency (Es-2) | Potency (HeLa) | Potency (Hek293T) | Potency (JEG-3) | Potency (OV90) | Potency (PA-1) | Potency (Tov-21-G) | Potency (Tov112D)
